Assay results: PubChem BioAssay (Tox21)
Inconclusive results are not listed. Active and inactive are the calls of the source. Unless noted, calls come from the whole dose curve; as a rule, active = well fitted curve in the direction sought with a large enough effect in the repeat runs; inconclusive = weak or mixed curves; inactive = no such curve, though single readings can be large; an effect the other way counts as inactive or inconclusive.

Assays:
[1] = qHTS assay to identify aromatase inhibitors - cell viability counter screen (AID 743084);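 note: cells stimulated with testosterone during compound exposure; nearly all actives have a fitted effect of over 55% in size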
[2] = target: Aryl hydrocarbon receptor (Homo sapiens) (UniProt P35869); test: qHTS assay to identify small molecule that activate the aryl hydrocarbon receptor (AhR) signaling pathway (AID 743085);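 note: HG2L7.5c1 human HepG2 liver cells with stably integrated DRE-driven firefly reporter; series mostly up to about 70 µM; nearly all actives have a fitted effect of over 15% in size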
In short: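 Luminescence (ONE-Glo) from a dioxin-responsive-element luciferase reporter in HG2L7.5c1 HepG2 cells after 24 hr compound exposure at 37C; viability measured by CellTiter-Fluor fluorescence beforehand.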

[3] = qHTS assay to identify small molecule that activate the aryl hydrocarbon receptor (AhR) signaling pathway - cell viability counter screen (AID 743086);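 note: HepG2 liver cells carrying the AhR DRE luciferase reporter; series mostly up to about 70 µM; nearly all actives have a fitted effect of over 45% in size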
In short: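 HepG2-AhR-luc (HG2L7.5c1) cells, 4000/well, were preincubated 5 h at 37C, exposed to compound in qHTS format for 24 hr at 37C, then given CellTiter-Fluor for 30 min; viability was read as fluorescence in the reporter wells.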

[4] = target: Peroxisome proliferator-activated receptor gamma (Homo sapiens) (UniProt P37231); test: qHTS assay to identify small molecule agonists of the peroxisome proliferator-activated receptor gamma (PPARg) signaling pathway (AID 743094; active = well fitted activation curve with a large enough effect in the signal ratio in the repeat runs, not every such curve was filed as active; the % refers to the signal ratio)
In short: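 Following 5 h plating at 37C, PPARg-bla HEK293H cells receive compound or DMSO for 17 h; fluorescence intensity is recorded after LiveBLAzer B/G loading for 1 h at room temperature.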

[5] = target: Peroxisome proliferator-activated receptor gamma (Homo sapiens) (UniProt P37231); test: qHTS assay to identify small molecule antagonists of the peroxisome proliferator-activated receptor gamma (PPARg) signaling pathway (AID 743191; calls by dose curve; note: series mostly up to about 63 µM; nearly all actives have a fitted effect of over 30% in size)
In short: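 GeneBLAzer PPARg UAS-bla HEK293H cells carrying a UAS-driven beta-lactamase reporter were plated at 3000 cells/well, preincubated 5 h at 37C, then given compound for 17 h at 37C; LiveBLAzer B/G FRET substrate was read after 1 h at room temperature.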

[6] = qHTS assay to identify small molecule antagonists of the peroxisome proliferator-activated receptor gamma (PPARg) signaling pathway - cell viability counter screen (AID 743194); details: Potency: co-treated with 50 nM rosiglitazone; note: nearly all actives have a fitted effect of over 55% in size
In short: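 PPARg-UAS-bla HEK293H cells were plated, rested 5 h at 37 C, then treated with compounds plus rosiglitazone (50 nM final) for 17 h at 37 C; viability was then read by CellTiter-Glo luminescence after 30 min at room temperature.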

[7] = qHTS assay for small molecule agonists of the antioxidant response element (ARE) signaling pathway (AID 743202; active = well fitted activation curve with a large enough effect in the signal ratio in the repeat runs, not every such curve was filed as active; the % refers to the signal ratio)
In short: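 Read-out: LiveBLAzer B/G FRET substrate fluorescence after 2 h at room temperature, following 16 h compound treatment at 37 C of HepG2 cells carrying an ARE-driven beta-lactamase reporter.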

[8] = qHTS assay for small molecule agonists of the antioxidant response element (ARE) signaling pathway - cell viability counter screen (AID 743203; calls by dose curve; note: nearly all actives have a fitted effect of over 55% in size)
In short: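 Compounds in DMSO were pinned onto ARE-bla HepG2 cells plated 5 hrs earlier at 2,000 cells/well. Sixteen hours later at 37C/5% CO2, CellTiter-Glo was added and luminescence measured after 30 min at room temperature.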

[9] = qHTS assay for small molecule activators of the heat shock response signaling pathway - cell viability counter screen (AID 743209); note: nearly all actives have a fitted effect of over 50% in size
In short: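 Counter screen for cytotoxicity in HeLa HSE-bla reporter cells. Treatment was 5 h at 37 C; viability was detected by luminescent ATP assay (CellTiter-Glo) in the same wells as the beta-lactamase read.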

[10] = qHTS assay for small molecule activators of the heat shock response signaling pathway (AID 743210; active = well fitted activation curve with a large enough effect in the signal ratio in the repeat runs, with a control signal flat, not every such curve was filed as active; the % refers to the signal ratio; note: series mostly up to about 63 µM)
In short: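 HSE-bla HeLa cells (beta-lactamase reporter under heat shock response elements) were exposed to compounds for 5 h at 37 C, then loaded with LiveBLAzer B/G FRET substrate for 2.5 h at room temperature before fluorescence reading.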

[11] = qHTS assay to identify small molecule agonists of the peroxisome proliferator-activated receptor delta (PPARd) signaling pathway - cell viability counter screen (AID 743211); note: nearly all actives have a fitted effect of over 55% in size
In short: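 Viability was measured as CellTiter-Glo luminescence (30 min, room temperature) in the same wells as the beta-lactamase readout. GeneBLAzer PPARd UAS-bla HEK293H cells received compound after 5 h plating and were incubated 17 h at 37 C.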

[12] = target: Peroxisome proliferator-activated receptor delta (Homo sapiens) (UniProt Q03181); test: qHTS assay to identify small molecule agonists of the peroxisome proliferator-activated receptor delta (PPARd) signaling pathway (AID 743212; calls by dose curve)
In short: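 GeneBLAzer PPARd UAS-bla HEK293H cells (beta-lactamase reporter under UAS control), plated and rested 5 h at 37 C, then exposed to compounds in DMSO at 37 C; LiveBLAzer B/G FRET substrate added, 2 h room temperature, fluorescence read.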

[13] = qHTS assay to identify small molecule antagonists of the peroxisome proliferator-activated receptor delta (PPARd) signaling pathway - cell viability counter screen (AID 743213); note: nearly all actives have a fitted effect of over 50% in size
In short: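 Agonist-stimulated (L165041, 300 nM final) HEK293H PPARd UAS-bla cells are exposed to compounds for 17 h at 37 C, and ATP-based luminescence (CellTiter-Glo) from the same wells reports cytotoxicity.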

[14] = target: Peroxisome proliferator-activated receptor delta (Homo sapiens) (UniProt Q03181); test: qHTS assay to identify small molecule antagonists of the peroxisome proliferator-activated receptor delta (PPARd) signaling pathway (AID 743215; active = well fitted inhibition curve with a large enough effect in the signal ratio in the repeat runs, not every such curve was filed as active; the % refers to the signal ratio; note: series mostly up to about 62 µM)
In short: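 With L165041 present at 300 nM final, compounds were incubated 17 h at 37 C on PPARd UAS-bla HEK293H cells. A FRET-based beta-lactamase substrate was then applied for 2 h at room temperature and fluorescence intensity recorded.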

[15] = qHTS assay to identify small molecule agonists of the farnesoid-X-receptor (FXR) signaling pathway - cell viability counter screen (AID 743218); note: nearly all actives have a fitted effect of over 45% in size
In short: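 After 16 h at 37 C with test compounds, FXR-bla HEK 293T cells were given LiveBLAzer B/G substrate for 2 h at RT and then CellTiter-Glo; luminescence was taken after 30 min.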

[16] = qHTS assay to identify small molecule antagonists of the farnesoid-X-receptor (FXR) signaling pathway - cell viability counter screen (AID 743221; active = well fitted cell-killing curve with a large enough effect in the repeat runs, not every such curve was filed as active; note: nearly all actives have a fitted effect of over 50% in size)
In short: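 Cytotoxicity counter screen run in the FXR-bla reporter wells: HEK 293T cells exposed to compound with 50 uM (final) chenodeoxycholic acid for 16 h, 37 C, then viability measured by CellTiter-Glo luminescence after 30 min, room temperature.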

[17] = target: Vitamin D3 receptor (Homo sapiens) (UniProt P11473); test: qHTS assay to identify small molecule agonists of the vitamin D receptor (VDR) signaling pathway (AID 743222; calls by dose curve)
In short: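 VDR-bla cells were seeded, left 4 h, treated with compounds in DMSO for 16 h, incubated 2 h at RT with B/G FRET substrate, and read for fluorescence.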

[18] = target: Vitamin D3 receptor (Homo sapiens) (UniProt P11473); test: qHTS assay to identify small molecule antagonists of the vitamin D receptor (VDR) signaling pathway (AID 743223; active = well fitted inhibition curve with a large enough effect in the signal ratio in the repeat runs, not every such curve was filed as active; the % refers to the signal ratio)
In short: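 Antagonist mode: compound added to VDR-bla cells alongside agonist 1alpha,25-dihydroxyvitamin D3 (3 nM final), incubation 16 h at 37C. Read-out is LiveBLAzer FRET fluorescence, 2 h at room temperature.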

[19] = target: Bile acid receptor (Homo sapiens) (UniProt Q96RI1); test: qHTS assay to identify small molecule antagonists of the farnesoid-X-receptor (FXR) signaling pathway (AID 743217; active = well fitted inhibition curve with a large enough effect in the signal ratio in the repeat runs, not every such curve was filed as active; the % refers to the signal ratio)
In short: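 In this cell-based antagonist screen, inhibition of CDCA-driven (50 uM final) UAS-beta-lactamase expression in HEK 293T cells was measured by FRET fluorescence following 16 h compound exposure at 37 °C.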

[20] = target: Bile acid receptor (Homo sapiens) (UniProt Q96RI1); test: qHTS assay to identify small molecule agonists of the farnesoid-X-receptor (FXR) signaling pathway (AID 743220; active = well fitted activation curve with a large enough effect in the signal ratio in the repeat runs, not every such curve was filed as active; the % refers to the signal ratio)
In short: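 Beta-lactamase reporter under UAS control in GeneBLAzer FXR HEK 293T cells (5000/well) measured with LiveBLAzer FRET substrate after 2 h at room temperature. Compound exposure lasted 16 h at 37C.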

Measured: Potency

Peroxisome proliferator-activated receptor delta (Homo sapiens), sequence (Q03181 whole entry, looked up): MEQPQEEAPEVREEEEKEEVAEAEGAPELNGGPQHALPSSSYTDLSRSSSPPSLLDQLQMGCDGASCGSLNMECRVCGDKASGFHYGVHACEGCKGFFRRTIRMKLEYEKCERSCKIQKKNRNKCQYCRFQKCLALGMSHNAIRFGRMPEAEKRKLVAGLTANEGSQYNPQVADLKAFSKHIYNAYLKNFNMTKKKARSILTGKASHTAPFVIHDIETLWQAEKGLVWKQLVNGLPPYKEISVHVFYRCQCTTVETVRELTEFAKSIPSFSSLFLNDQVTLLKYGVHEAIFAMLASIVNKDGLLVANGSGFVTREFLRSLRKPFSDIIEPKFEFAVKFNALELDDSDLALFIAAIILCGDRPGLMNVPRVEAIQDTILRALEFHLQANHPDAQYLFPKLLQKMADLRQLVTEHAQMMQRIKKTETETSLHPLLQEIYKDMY
Bile acid receptor (Homo sapiens), sequence (Q96RI1 whole entry, looked up): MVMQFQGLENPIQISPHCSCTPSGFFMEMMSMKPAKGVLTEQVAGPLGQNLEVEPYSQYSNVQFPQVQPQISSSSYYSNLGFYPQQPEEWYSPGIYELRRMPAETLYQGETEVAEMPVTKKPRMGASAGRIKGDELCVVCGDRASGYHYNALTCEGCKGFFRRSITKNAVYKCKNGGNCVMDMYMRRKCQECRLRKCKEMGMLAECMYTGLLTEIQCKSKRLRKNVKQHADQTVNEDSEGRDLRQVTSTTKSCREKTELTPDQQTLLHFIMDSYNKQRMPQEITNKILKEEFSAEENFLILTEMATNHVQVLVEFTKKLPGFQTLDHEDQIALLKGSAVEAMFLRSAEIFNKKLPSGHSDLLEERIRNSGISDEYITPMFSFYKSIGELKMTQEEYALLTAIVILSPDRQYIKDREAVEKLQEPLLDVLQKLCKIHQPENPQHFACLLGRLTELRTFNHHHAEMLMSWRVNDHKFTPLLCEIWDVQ
Peroxisome proliferator-activated receptor gamma (Homo sapiens), sequence (P37231 whole entry, looked up): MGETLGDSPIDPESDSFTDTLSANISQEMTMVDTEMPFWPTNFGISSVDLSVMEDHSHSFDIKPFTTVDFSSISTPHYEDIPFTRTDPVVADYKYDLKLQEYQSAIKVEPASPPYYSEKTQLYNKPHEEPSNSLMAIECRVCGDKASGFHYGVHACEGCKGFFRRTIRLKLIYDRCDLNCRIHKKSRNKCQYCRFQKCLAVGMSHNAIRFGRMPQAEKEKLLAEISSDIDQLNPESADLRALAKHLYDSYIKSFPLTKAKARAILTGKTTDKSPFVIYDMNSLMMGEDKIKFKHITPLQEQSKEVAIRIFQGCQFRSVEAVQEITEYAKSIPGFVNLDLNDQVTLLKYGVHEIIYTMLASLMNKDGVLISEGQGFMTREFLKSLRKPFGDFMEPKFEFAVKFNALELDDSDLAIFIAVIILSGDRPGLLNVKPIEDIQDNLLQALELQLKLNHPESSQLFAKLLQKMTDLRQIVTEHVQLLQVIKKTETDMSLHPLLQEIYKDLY
Vitamin D3 receptor (Homo sapiens), sequence (P11473 whole entry, looked up): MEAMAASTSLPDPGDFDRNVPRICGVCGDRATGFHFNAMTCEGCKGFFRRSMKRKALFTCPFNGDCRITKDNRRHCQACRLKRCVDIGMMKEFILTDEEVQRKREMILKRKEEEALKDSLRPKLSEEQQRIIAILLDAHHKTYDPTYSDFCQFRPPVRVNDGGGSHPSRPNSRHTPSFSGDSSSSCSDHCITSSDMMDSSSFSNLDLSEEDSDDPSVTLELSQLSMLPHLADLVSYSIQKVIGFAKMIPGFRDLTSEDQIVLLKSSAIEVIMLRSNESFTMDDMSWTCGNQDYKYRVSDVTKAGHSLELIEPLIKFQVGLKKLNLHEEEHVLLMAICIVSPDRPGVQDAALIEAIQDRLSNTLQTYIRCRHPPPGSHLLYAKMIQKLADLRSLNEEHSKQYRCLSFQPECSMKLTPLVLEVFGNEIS
Aryl hydrocarbon receptor (Homo sapiens), sequence (P35869 whole entry, looked up): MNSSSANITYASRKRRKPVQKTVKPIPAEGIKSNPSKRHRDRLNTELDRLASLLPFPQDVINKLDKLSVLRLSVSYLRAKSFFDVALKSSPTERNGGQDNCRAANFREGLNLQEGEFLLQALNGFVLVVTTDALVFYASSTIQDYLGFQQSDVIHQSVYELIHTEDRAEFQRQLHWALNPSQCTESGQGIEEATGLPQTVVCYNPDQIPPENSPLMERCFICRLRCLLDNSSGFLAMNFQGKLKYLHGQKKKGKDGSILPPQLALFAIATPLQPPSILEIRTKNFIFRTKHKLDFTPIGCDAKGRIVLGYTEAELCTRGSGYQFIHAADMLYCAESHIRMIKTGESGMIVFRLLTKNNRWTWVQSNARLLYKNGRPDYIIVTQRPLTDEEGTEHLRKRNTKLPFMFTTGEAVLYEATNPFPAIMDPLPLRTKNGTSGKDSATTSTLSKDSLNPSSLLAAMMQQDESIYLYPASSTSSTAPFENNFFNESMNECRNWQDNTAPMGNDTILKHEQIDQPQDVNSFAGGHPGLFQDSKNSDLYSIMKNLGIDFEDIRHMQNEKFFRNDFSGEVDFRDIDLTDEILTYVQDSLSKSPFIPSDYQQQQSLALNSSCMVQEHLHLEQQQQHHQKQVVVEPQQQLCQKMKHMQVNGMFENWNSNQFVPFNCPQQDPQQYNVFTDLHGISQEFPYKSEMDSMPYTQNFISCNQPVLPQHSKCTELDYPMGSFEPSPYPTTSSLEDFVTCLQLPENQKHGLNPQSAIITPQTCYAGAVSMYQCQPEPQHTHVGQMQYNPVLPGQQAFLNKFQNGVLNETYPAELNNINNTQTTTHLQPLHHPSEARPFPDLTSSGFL

Brc1ccccc1
inactive: [1] | [2] | [3] | [4] | [5] | [6] | [7] | [8] | [9] | [10] | [11] | [12] | [13] | [14] | [15] | [16] | [17]

COc1cc(Cl)c(OC)cc1Cl
inactive: [1] | [2] | [3] | [4] | [5] | [6] | [8] | [9] | [10] | [11] | [13] | [15] | [16] | [17]

N#CCc1ccccc1
inactive: [1] | [2] | [3] | [4] | [5] | [6] | [8] | [9] | [11] | [12] | [13] | [14] | [15] | [16] | [17]

COc1c(C(C)(C)C)cc([N+](=O)[O-])c(C)c1[N+](=O)[O-]
inactive: [1] | [2] | [3] | [4] | [5] | [6] | [8] | [9] | [10] | [11] | [12] | [13] | [14] | [15] | [16] | [17] | [18]

CC1C(=O)C[C@]2(C(C)C)C[C@H]12 (stereo partly drawn)
inactive: [1] | [2] | [3] | [4] | [5] | [6] | [8] | [9] | [10] | [11] | [12] | [13] | [14] | [19] | [15] | [20] | [16] | [17]

CCCN(CCC)c1c([N+](=O)[O-])cc(S(C)(=O)=O)cc1[N+](=O)[O-]
inactive: [1] | [2] | [3] | [4] | [5] | [6] | [7] | [8] | [9] | [11] | [12] | [13] | [14] | [15] | [16]

CC(C)(Cl)[N+](=O)[O-]
inactive: [1] | [2] | [3] | [4] | [5] | [6] | [8] | [9] | [10] | [11] | [12] | [13] | [14] | [19] | [20] | [16] | [17] | [18]

CCCCC(CC)COP(=O)(Oc1ccccc1)Oc1ccccc1 (stereo not drawn)
inactive: [1] | [2] | [3] | [4] | [5] | [6] | [8] | [9] | [10] | [12] | [13] | [15] | [20] | [16] | [17]

O=S(=O)(Cl)c1ccccc1
inactive: [1] | [2] | [3] | [4] | [5] | [6] | [7] | [8] | [9] | [10] | [11] | [12] | [13] | [19] | [20] | [16] | [17] | [18]

CCN(C)N=O
inactive: [1] | [2] | [3] | [4] | [5] | [6] | [8] | [9] | [10] | [11] | [12] | [13] | [14] | [15] | [16] | [17] | [18]

N#CCC#N
inactive: [1] | [2] | [3] | [4] | [5] | [6] | [8] | [11] | [13] | [14] | [15] | [16] | [17]

O=C(CBr)c1ccccc1
inactive: [1] | [2] | [3] | [4] | [5] | [6] | [8] | [11] | [12] | [13] | [14] | [19] | [20] | [16]

CCCCCCCCOC(=O)c1ccc(C(=O)OCCCCCCCC)c(C(=O)OCCCCCCCC)c1
inactive: [1] | [2] | [3] | [4] | [5] | [6] | [8] | [9] | [11] | [12] | [13] | [14] | [19] | [15] | [20]

c1ccc(C2CC2)c(OCC2=NCCN2)c1
inactive: [1] | [2] | [3] | [4] | [5] | [6] | [7] | [8] | [9] | [10] | [11] | [12] | [13] | [14] | [15] | [16] | [17]

COc1cc(CC(C)N)cc2c1OCO2 (stereo not drawn)
inactive: [1] | [2] | [3] | [4] | [5] | [6] | [8] | [9] | [10] | [11] | [12] | [13] | [14] | [19] | [20] | [16]

ClC=C(Cl)Cl
inactive: [1] | [2] | [3] | [4] | [5] | [6] | [8] | [9] | [10] | [11] | [12] | [13] | [14] | [19] | [20] | [16]

CC(C)(CCl)C(=O)Cl
inactive: [1] | [2] | [3] | [4] | [5] | [6] | [8] | [9] | [11] | [12] | [14] | [16] | [18]
